# According to PubChem BioAssay AID2283179 (EPA ToxCast):
# Records with an inconclusive call do not appear. Activity calls are given as the source filed them. Rule for the calls: active = hit-call score of the fitted dose curve at least 0.9, where 1 is the maximum; inconclusive = response in the unintended direction; inactive = score below 0.9.
# Molecular target: human Microtubule Affinity Regulating Kinase 1 (MARK1), MARK1 (gene 4139) (UniProt Q9P0L2)
# Test: NVS_ENZ_hMARK1: NovaScreen (NVS) Enzymatic Assay for human Microtubule Affinity Regulating Kinase 1 (MARK1)
# Description: NVS_ENZ_hMARK1 is a biochemical, single-readout assay that uses extracted gene-proteins in a cell-free assay. Measurements were taken 1 hour after chemical dosing in a 384-well plate.NVS_ENZ_hMARK1 is one of one assay component(s) measured or calculated from the NVS_ENZ_hMARK1 assay. It is designed to make measurements of enzyme activity, a form of enzyme reporter, as detected with fluorescence intensity signals by Fluorescence and electrophoretic mobility shift technology.Data from the assay component NVS_ENZ_hMARK1 was analyzed into 1 assay endpoint. This assay endpoint, NVS_ENZ_hMARK1, was analyzed in the positive analysis fitting direction relative to DMSO as the negative control and baseline of activity. Using a type of enzyme reporter, loss-of-signal activity can be used to understand changes in the enzymatic activity as they relate to the gene MARK1. Furthermore, this assay endpoint can be referred to as a primary readout, because this assay has produced multiple assay endpoints where this one serves a enzymatic activity function. To generalize the intended target to other relatable targets, this assay endpoint is annotated to the kinase intended target family, where the subfamily is serine/threonine kinase.
# Binding assays used specific radioligands (tritiated, iodinated) with non-radioactive competitive displacement ligands in agonist or antagonist protocols (as indicated) and various reference compounds and inhibitors to titrate specific binding to receptors and transporters. Most enzyme assays (CYPs, kinases, phosphatases, proteases, HDACs) used recombinant protein and specific substrates (fluorescence mostly, some colorimetric and radioactive) and inhibitors, followed by a biochemical separation of substrate and product. All assays for the biochemical HTS were initially run in duplicate at a single concentration (10 uM for CYP450 assays and 25 uM for all others). Assay-chemical combinations meeting a pre-defined threshold (e.g., 30% inhibition and other criteria defined below) were then run in singleton concentration-response format with maximum concentration of 20 uM for CYPs and 50 uM for all others. Each assay was run with positive and negative controls, and concurrent controls on every plate. The follow-up (secondary) screen tested active chemical-pairs in concentration series, as well as a few additional assays not tested in the primary screen, some selected negative inactives, and several cases re-run in the concentration series for confirmatory purposes.
# human Microtubule Affinity Regulating Kinase 1 (MARK1), MARK1 (gene 4139), sequence (Q9P0L2 whole entry, looked up): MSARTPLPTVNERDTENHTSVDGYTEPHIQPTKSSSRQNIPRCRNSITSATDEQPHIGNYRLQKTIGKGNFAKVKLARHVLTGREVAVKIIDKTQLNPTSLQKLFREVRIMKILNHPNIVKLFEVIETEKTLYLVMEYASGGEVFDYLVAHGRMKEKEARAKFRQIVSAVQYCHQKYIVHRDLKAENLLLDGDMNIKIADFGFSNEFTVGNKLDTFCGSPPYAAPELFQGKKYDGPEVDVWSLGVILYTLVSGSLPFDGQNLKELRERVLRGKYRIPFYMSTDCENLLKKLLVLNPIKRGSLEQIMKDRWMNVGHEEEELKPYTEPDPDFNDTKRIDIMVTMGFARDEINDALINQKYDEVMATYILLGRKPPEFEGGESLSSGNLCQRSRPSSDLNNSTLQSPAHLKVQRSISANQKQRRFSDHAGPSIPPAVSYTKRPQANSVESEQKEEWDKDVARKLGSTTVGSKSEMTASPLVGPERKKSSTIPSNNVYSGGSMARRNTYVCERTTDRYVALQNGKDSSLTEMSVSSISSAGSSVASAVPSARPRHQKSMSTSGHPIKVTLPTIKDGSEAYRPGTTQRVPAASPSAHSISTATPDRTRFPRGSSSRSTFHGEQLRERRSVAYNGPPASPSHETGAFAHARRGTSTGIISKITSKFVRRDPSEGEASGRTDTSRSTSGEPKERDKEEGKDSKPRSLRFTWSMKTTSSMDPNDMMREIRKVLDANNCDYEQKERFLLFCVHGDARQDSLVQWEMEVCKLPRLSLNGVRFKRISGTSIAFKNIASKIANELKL
SMILES,AC50,outcome
CN(C)[C@@H]1C(=O)C(C(N)=O)=C(O)[C@@]2(O)C(=O)C3=C(O)c4c(O)cccc4[C@@](C)(O)[C@H]3[C@H](O)[C@@H]12,18 µM (active),
O=S(=O)(O)C(F)(F)C(F)(F)C(F)(F)C(F)(F)C(F)(F)C(F)(F)C(F)(F)C(F)(F)F,36.8 µM (active),
CNC(=S)S,,inactive
COP(=S)(OC)Oc1nc(Cl)c(Cl)cc1Cl,,inactive
Nc1c(Cl)cc([N+](=O)[O-])cc1Cl,,inactive
O=C(O)C(F)(F)C(F)(F)C(F)(F)C(F)(F)C(F)(F)C(F)(F)C(F)(F)F,,inactive
CCOP(=S)(OCC)Oc1nc(Cl)n(C(C)C)n1,,inactive
N#CSCSC#N,,inactive
CCOP(=O)(OCC)Oc1nc(Cl)c(Cl)cc1Cl,,inactive
COc1nc(C)nc(NC(=O)NS(=O)(=O)c2ccccc2CCC(F)(F)F)n1,,inactive
CCNC(=O)NC(=O)C(C#N)=NOC,,inactive
COC(=O)c1ccccc1S(=O)(=O)NC(=O)N(C)c1nc(C)nc(OC)n1,,inactive
